# SKN-1 block: inhibitors of C. elegans SKN-1 | inhibition, % at 21.8 µM | C. elegans VP596 Pgst-4::GFP/RFP ratio, acrylamide-induced, 24 h | AID 624304 | 360,000 tested, 0.49% active;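 active means interference check ratio from 0.5 to 1.5 plus GFP to RFP signal ratio inhibition reaching or exceeding a fixed threshold, cut at about 30% in these data, passing the limit was not always enough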
# MPTP inh: blocks calcium-induced mitochondrial swelling | isolated mouse mitochondria, Ca2+ swelling absorbance, 30 min | 360,000 tested, 1.4% active | inhibition, % at 10 µM;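 active means inhibition of 50% or more, scaled per plate between neutral and stimulator controls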;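 further: 0% = DMSO wells given calcium and 100% = 1 mM EGTA wells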
# CendR NRP1 mod: modulators of CendR peptide binding to human neuropilin-1. 360,000 tested, 0.85% active. FAM-RPARPAR peptide binding to NRP-1, fluorescence polarization. inhibition, % at 25 µM. O14786;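 active means inhibition or corrected inhibition above about 18%, plus a signal ratio from 0.5 to 1.5, limit read from the data, passing the limit was not always enough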
# Target sequence (O14786 whole entry, looked up): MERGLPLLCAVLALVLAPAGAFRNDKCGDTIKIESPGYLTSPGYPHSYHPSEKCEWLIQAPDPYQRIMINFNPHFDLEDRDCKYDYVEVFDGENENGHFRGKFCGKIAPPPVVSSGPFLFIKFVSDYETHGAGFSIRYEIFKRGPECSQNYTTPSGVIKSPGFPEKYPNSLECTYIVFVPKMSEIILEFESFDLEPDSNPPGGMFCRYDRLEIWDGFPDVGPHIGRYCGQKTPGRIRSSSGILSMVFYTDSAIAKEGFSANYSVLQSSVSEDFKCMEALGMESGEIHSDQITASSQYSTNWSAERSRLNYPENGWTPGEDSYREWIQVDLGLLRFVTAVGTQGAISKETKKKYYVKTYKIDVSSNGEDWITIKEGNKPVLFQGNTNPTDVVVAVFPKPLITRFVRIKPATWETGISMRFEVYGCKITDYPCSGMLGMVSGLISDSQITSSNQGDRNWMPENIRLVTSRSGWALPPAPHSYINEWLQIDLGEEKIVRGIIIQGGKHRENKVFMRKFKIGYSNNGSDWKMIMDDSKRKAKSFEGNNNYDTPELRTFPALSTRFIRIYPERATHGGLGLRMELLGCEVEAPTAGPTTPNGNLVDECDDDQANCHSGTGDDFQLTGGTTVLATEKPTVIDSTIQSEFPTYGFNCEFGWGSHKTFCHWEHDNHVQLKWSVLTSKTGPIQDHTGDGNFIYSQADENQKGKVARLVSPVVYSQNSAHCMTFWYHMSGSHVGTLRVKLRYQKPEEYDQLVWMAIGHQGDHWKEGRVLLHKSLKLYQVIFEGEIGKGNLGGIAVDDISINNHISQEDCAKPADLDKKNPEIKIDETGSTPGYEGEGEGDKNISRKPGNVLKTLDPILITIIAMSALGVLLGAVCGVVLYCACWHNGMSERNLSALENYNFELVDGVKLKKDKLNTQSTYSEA
# ATG4B inhibitor: inhibitors of human ATG4B cysteine protease | Q9Y4P1 | ATG4B cleavage of LC3-PLA2, NBD-HPC fluorescence, 1 h | AID 504462 | 340,000 tested, 0.51% active | inhibition, % at 8.33 µM; in the data active means inhibition above about 40%
# F508del corr: correctors of CFTR F508del function in bronchial epithelial cells. CFBE cells, YFP halide quenching; stimulated with forskolin plus potentiator P3; % fluorescence drop versus neutral controls. activity (quench increase), % at 7.58 µM. 350,000 tested, 0.36% active. AID 720511;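 active means mean added fluorescence quench of at least 8% versus neutral control, with both replicates also reaching 8%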;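 further: cells transiently co-express mutant CFTR-F508del with the halide-sensitive YFP; corrector assay measuring rescue of mutant channel to the surface after 24 h compound exposure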
# MPTP counter: mitochondrial membrane potential, counter-screen | shares compounds with MPTP inh | isolated mitochondria, Rhodamine 123 fluorescence | inhibition, % at 10 µM | 5,000 tested, 78% active | AID 624504; in the data active means inhibition above about 22%;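 further: 0% = DMSO vehicle and 100% = positive control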
# MPTP abs DR: dose response confirmation of mitochondrial permeability transition pore inhibitors. shares compounds with MPTP inh. AID 651561. isolated mitochondria swelling, absorbance. IC50, µM. 780 tested, 58% active; in the data active means IC50 below about 20 µM
# MPTP counter DR: counter-screen for mitochondrial permeability transition pore inhibitors, dose response | shares compounds with MPTP inh | IC50, µM | 780 tested, 49% active | AID 651564 | isolated mitochondria counterscreen, fluorescence read-out; in the data active means IC50 below about 80 µM
# * marks the source's active call; other numbers are inactive results; i = inactive; / = no result given. Only some compounds are listed: those with a hit (about 2.7% of all), similar ones and a draw of the others.
SMILES,SKN-1 block,MPTP inh,CendR NRP1 mod,ATG4B inhibitor,F508del corr,MPTP counter,others
CCCNC(=O)c1cc(S(=O)(=O)N2CCc3ccccc32)cn1C,8,71*,1,-6,-1,44*,
CCN(CC)S(=O)(=O)c1cc(NC(=O)CNc2cccc(S(=O)(=O)N3CCCC3)c2)ccc1C,3,54*,-4,0,/,95*,
C=CCc1cccc(/C=N/NC(=O)C(C)Nc2cccc(C)c2)c1O (stereo not given),15,73*,2,-1,5,61*,
CCN(CC)CCNC(C(=O)Nc1ccc([N+](=O)[O-])cc1Br)c1ccccc1 (stereo not given),7,61*,-3,1,/,-2,MPTP abs DR=>100;MPTP counter DR=>80
Cn1c(/C=N/Nc2nc3ccccc3[nH]2)nc2ccccc21,13,1,-11,-8,/,/,
CCOC(=O)c1ccc(NC(=S)NCCc2ccc(F)cc2)cc1,7,85*,0,-9,1,79*,
CC(C)c1ccc(NC(=O)Nc2nc(C(C)N)cs2)cc1 (stereo not given),-9,3,0,/,1,/,
O=C(C[C@H]1C=C[C@H](NC(=O)Nc2ccc(F)cc2)[C@@H](CO)O1)NCc1ccccn1,/,/,/,/,-1,/,
CC(=O)Nc1ccc(S(=O)(=O)NCCC(=O)OCC(=O)c2ccc(Br)cc2)cc1,2,59*,7,-14,0,87*,
O=C(Nc1cc(Sc2ccccn2)cc([N+](=O)[O-])c1)c1cccc(Cl)c1,8,95*,-10,13,/,76*,
Clc1ccc2c(c1)C(N1CCNCC1)Cc1ccccc1S2 (stereo not given),-5,83*,6,-4,/,-7,
O=C(c1ccc(COc2ccccc2Br)o1)N1CCN(c2ccccn2)CC1,-19,7,-12,5,/,/,
CC(/C=N\NC(=O)Cn1c(C)nc2ccccc21)=C\c1ccccc1,-15,54*,-5,5,/,65*,
CCCCCCCCCCCCC/C=C/[C@@H](O)[C@@H](N)CO,6,98*,3,2,-1,-8,
Cc1ccc(NC(=O)CSc2ccc(C(N)=O)cc2[N+](=O)[O-])cc1C,9,-1,11,-5,2,/,
O=C(Nc1cccc(Cl)c1)NC1CCCCC1,14,83*,15,20,/,73*,
COc1ccc(Nc2nc(S(=O)(=O)c3ccc(C)cc3)c(Cl)s2)cc1,5,59*,4,-11,5,76*,
Fc1cccc(Nc2nc(-c3ccncc3)nc3ccccc23)c1,10,85*,-6,5,/,85*,
CC(=O)Cn1nnc2sc3c(c2c1=O)CCC(C(C)(C)C)C3 (stereo not given),-2,0,10,-3,-3,/,
O=C(Nc1cccc(Cl)c1)Nc1ccc(Br)cc1F,22,75*,-2,-6,/,82*,
CN1CCN(CC(O)Cn2c3ccccc3c3ccccc32)CC1 (stereo not given),12,1,6,-10,3,/,
COc1cc(NC(=S)NCCC(c2ccccc2)c2ccccc2)cc(OC)c1,4,78*,-7,-1,2,92*,
Cc1noc(C)c1NC(=O)N(C)C[C@H]1Oc2ccc(NS(=O)(=O)c3c(C)noc3C)cc2CC(=O)N([C@@H](C)CO)C[C@H]1C,/,/,/,/,0,/,
CCCN(C)C[C@H]1OCCCC[C@@H](C)Oc2ccc(NC(=O)CCCN(C)C)cc2C(=O)N([C@H](C)CO)C[C@H]1C,/,/,/,/,0,/,
COC(=O)C[C@H]1C[C@H]2c3cc(NS(=O)(=O)c4ccccc4)ccc3O[C@H]2[C@H](CO)O1,/,/,/,/,4,/,
SMILES,SKN-1 block,MPTP inh,CendR NRP1 mod,ATG4B inhibitor,F508del corr,MPTP counter,others
Cc1cccc(S(=O)(=O)N[C@H]2CC[C@H](CCNC(=O)c3cnccn3)O[C@@H]2CO)c1,/,/,/,/,-1,/,
C[C@@H]1CN([C@H](C)CO)C(=O)Cc2cc(NC(=O)Nc3ccc4c(c3)OCO4)ccc2O[C@@H]1CN(C)C(=O)Nc1ccc2c(c1)OCO2,/,/,/,/,-3,/,
CN(Cc1nccn1C)C(=O)c1cc(COc2cccc(C(F)(F)F)c2)on1,5,-1,24,-4,-2,/,
O=C(Nc1cc(Sc2ccccn2)cc([N+](=O)[O-])c1)c1ccc(Cl)cc1,27,53*,5,18,/,72*,
Cc1noc(C)c1S(=O)(=O)Nc1ccc2c(c1)C(=O)N([C@H](C)CO)C[C@H](C)[C@H](CN(C)C(=O)CCCN(C)C)OCCCC[C@@H](C)O2,/,/,/,/,2,/,
COC(=O)c1c(C(=O)OC)c(-c2ccc(C)cc2)n2c1CCC2,11,-1,2,1,/,/,
COc1ccc(N2C(=O)C(CC(=O)Nc3ccc(Cl)cc3)N(NC(=O)c3cccc(F)c3)C2=S)cc1 (stereo not given),-3,45,-2,-20,3,/,
O=C(Nc1ccc(Cl)c(Cl)c1)Nc1nnc(CSc2ccccc2)s1,-3,75*,-14,-3,-2,40*,
O=C(NC(NC(=S)Nc1c(Cl)cccc1Cl)C(Cl)(Cl)Cl)OCc1ccccc1 (stereo not given),15,100*,10,29,-1,67*,
Cc1cccc(NC(=O)C(C)OC(=O)c2ccccc2NS(=O)(=O)c2cc(C)c(C)c([N+](=O)[O-])c2)c1 (stereo not given),-3,93*,5,-11,/,65*,
Oc1ccc(Br)cc1/C=N/NC(=S)NCCc1ccccc1,8,6,6,-2,-1,/,
Cc1ccc(-c2cc(C(F)F)n3ncc(C(=O)N4CCCc5ccccc54)c3n2)cc1,20,1,1,-14,/,/,
OC(COCC(F)(F)C(F)(F)C(F)(F)C(F)F)Cn1c2ccc(Cl)cc2c2cc(Cl)ccc21 (stereo not given),-5,80*,-17,-3,/,52*,
COCCNC(=O)C[C@@H]1CC[C@H]2[C@@H](COc3ccc(NC(=O)Cc4ccccc4)cc3C(=O)N2C)O1,/,/,/,/,-4,/,
COc1ccc2[nH]c(CN3CCC(CO)(CCOc4ccccc4)CC3)c(C)c2c1,-6,66*,11,7,2,-16,MPTP abs DR=5.8*;MPTP counter DR=>80
O=C(COC(=O)Cc1cccs1)Nc1ccccc1Cl,7,-2,-2,-11,-2,/,
Cc1onc(-c2ccccc2)c1C(=O)NNC(=S)NC(=O)c1ccc(Cl)cc1Cl,4,104*,-6,10,/,33*,
O=C1CCc2ccc(OCCCCN3CCN(c4cccc(Cl)c4Cl)CC3)cc2N1,-9,80*,-5,0,2,20*,
